Source: PubChem
SMN2 splice enh – SMN2 splice variant enhancement | Potency, µM (doses to about 46.1 µM), without a hit: at the highest dose activity change, positive = activation, usual class: activators | actives 2.8% (n = 210,000) | HEK293 SMN2-luciferase splicing reporter, luminescence, 30-36 h; also: % of control where 0% means no effect; nearly all actives have a fitted effect of over 55% in size
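qHTS luciferase splicing reporter: luminescence rises when SMN2 exon 7 is included in transfected HEK293 cells. Compound exposure lasted 30-36 h at 37C, with 4.5 mM final sodium butyrate as control, followed by a ONE-Glo read.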
NPC1 promoter act – activators of NPC1 promoter; Huh7 NPC1 promoter luciferase reporter, 24 h; actives 2.4% (n = 320,000); AID 485313; Potency, µM (top dose mostly 9.22 µM), for inactives: top-dose activation, hits mostly activators; also: % of control where 0% means no effect; nearly all actives have a fitted effect of over 60% in size
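Huh7 cells stably carrying NPC1 promoter–luciferase, plated in Opti-MEM with 10% FBS for 2 h, were exposed to compound in DMSO for 24 h at 37 °C; luciferase reagent was added for 10 min and luminescence read.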
ELG1 genotox – genotoxicity induction in ELG1-luciferase HEK293T cells | HEK293T ELG1-luciferase reporter, luminescence, 16 h | Potency, µM (doses to about 46 µM), for inactives: top-dose activity change, positive = activation, usual class: activators | actives 1.3% (n = 330,000) | AID 504466; also: % of control where 0% means no effect; nearly all actives have a fitted effect of over 60% in size
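Genotoxic stress is detected as increased luminescence from luciferase-tagged ELG1 in HEK293T cells, measured with ONE-Glo after a 16 hr treatment at 37 °C.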
KinaseGlo FLuc – counter-screen: inhibitors of Kinase-Glo firefly luciferase; Q27757; Kinase-Glo luciferase, ATP luminescence, 8 min; Potency, µM (series often up to 38.3 µM), for inactives: top-dose activity change, negative = inhibition, most hits filed as inhibitors; actives 0.28% (n = 200,000); also: % is scaled to controls: 0 for no effect and ±100 for the full control effect; nearly all actives have a fitted effect of over 60% in size
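Substrate mix (final 50 mM imidazole pH 7.2, 50 mM KCl, 7 mM MgCl2, 10 uM ATP, 0.01% Tween 20, 0.05% BSA) plus pin-tool compound, then Kinase-Glo detection mix; 8 min ambient, luminescence read.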
FLuc modulator – counter-screen for miR-21 project: firefly luciferase inhibitors or activators; P08659; purified FLuc, Km substrates, luminescence inhibition; Potency, µM (top dose mostly 57.5 µM), for the others: at the top dose activity change, negative = inhibition, actives largely listed as inhibitors; actives 6.9% (n = 360,000); AID 588342;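 also: plate controls were vehicle for no effect and reference inhibitor for full effect; nearly all actives have a fitted effect of over 55% in size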
Target sequence (P08659 whole entry, looked up): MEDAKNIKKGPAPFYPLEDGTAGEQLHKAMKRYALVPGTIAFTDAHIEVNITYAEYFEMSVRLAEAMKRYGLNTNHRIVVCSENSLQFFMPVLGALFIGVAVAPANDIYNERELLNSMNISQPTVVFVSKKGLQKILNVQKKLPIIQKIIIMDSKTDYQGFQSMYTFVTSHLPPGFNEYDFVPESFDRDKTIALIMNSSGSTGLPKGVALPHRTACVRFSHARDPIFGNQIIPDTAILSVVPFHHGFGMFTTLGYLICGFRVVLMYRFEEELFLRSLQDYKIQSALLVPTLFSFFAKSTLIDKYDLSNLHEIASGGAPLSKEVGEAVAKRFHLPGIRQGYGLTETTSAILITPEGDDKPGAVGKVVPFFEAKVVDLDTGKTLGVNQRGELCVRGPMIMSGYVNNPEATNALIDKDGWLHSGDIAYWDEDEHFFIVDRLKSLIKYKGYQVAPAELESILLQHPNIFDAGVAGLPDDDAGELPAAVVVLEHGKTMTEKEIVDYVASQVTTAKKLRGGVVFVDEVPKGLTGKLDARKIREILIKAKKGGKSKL
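Biochemical qHTS of compounds, final roughly 60 µM downward over six points, against 10 nM purified firefly luciferase using Km concentrations of substrates (10 uM D-luciferin, 10 uM ATP) in Tris acetate pH 7.5 buffer; luminescence output.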
Rab9 prom act – activates the Rab9 promoter | Potency, µM (series often up to 9.22 µM), for the others: top-dose activation, negative = inhibition, usual class: activators | Huh7 Rab9 promoter-luciferase reporter, luminescence, 24 h | AID 485297 | actives 2.8% (n = 320,000); also: % of control where 0% means no effect; nearly all actives have a fitted effect of over 60% in size
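Quantitative HTS format; Huh7 Rab9-luciferase reporter cells (1500/well) receive compound 2 h post-plating, incubate 24 h at 37 °C, then get luciferase reagent for 10 min before luminescence reading.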
* = called active by the depositor; ? = inconclusive; . = not tested or not shown; [ ] = another dose, or the depositor's remark. Rows were chosen to be rich in hits. Some 7.3% of all compounds tested hit in one or more screens of this group. Calls follow the shape of the dose curve; as a rule, active = well fitted curve in the direction sought with a large enough effect; inconclusive = small, poorly fitted or top-dose-only effect, or another doubt; inactive = no such curve, though single readings can be large; an effect the other way counts as inactive or inconclusive. Potency is read from the fitted curve at half-maximal effect.

SMILES	SMN2 splice enh	NPC1 promoter act	ELG1 genotox	KinaseGlo FLuc	FLuc modulator	Rab9 prom act
Cc1ccc2cc(NC(=O)c3ccc(C(C)(C)C)cc3)ccc2n1	.	-2%	-15%	.	9.5µM*	2%
c1csc(-c2nc3nc4ccccc4nc3n2Cc2ccc3c(c2)OCO3)c1	?	29%	-1%	-9%	2.7µM*	?
COc1cc(C(=O)Nc2cc(C)c(OCC(=O)N3CCOCC3)c(C)c2)cc(OC)c1OC	.	-4%	9%	-2%	4%	2%
CC(C(=O)O)c1ccc(C(=O)c2ccccc2)s1 (stereo not drawn)	.	6%	?	.	17µM*	29%
CCc1ccc2nc(NC(=O)C3CSC4(C)CCC(=O)N34)sc2c1 (stereo not drawn)	.	15%	?	.	12µM*	9%
Cc1cccc(N2CCN(C(=O)c3cc4c(=O)n(C)c5ccccc5c4s3)CC2C)c1 (stereo not drawn)	0%	.	.	.	0%	.
CCOC(=O)C1CCN(Cc2nnnn2CCc2ccccc2)CC1	.	4µM*	?	-4%	?	1.6µM*
CCN(CC(=O)Nc1c(F)cccc1F)C(=O)CNC(=O)c1ccc(C)s1	.	?	26%	.	15µM*	?
COc1ccc(Cl)cc1NC(=O)NC(C)C	4%	-1%	-1%	-1%	1%	0%
Cc1ccc(C=C2C(=O)c3ccccc3C2=O)o1	-8%[1.84 µM]	2%	8%	11µM*	0.48µM*	1%
O=C(C1CCN(S(=O)(=O)c2ccccc2F)CC1)N1CCc2ccccc21	.	-2%	-5%	.	-2%	-3%
CCOC(=O)c1c(C)c(C(=O)NCc2cccnc2)c(C)n1C	-11%	1%	-5%	-3%	0%	4%
O=c1c2[nH]c3ccc(F)cc3c2ncn1Cc1ccncc1	.	-2%	0%	.	1%	0%
COc1ccc(NC(=O)CSc2nccn2Cc2ccco2)c(OC)c1	.	21%	?	.	19µM*	?
C/C(=N\Nc1ccc(Cl)c(C(=O)O)c1)c1cccs1	.	?	5%	.	?	?
COc1ccc(-c2nc3ccccc3n2OC(C)C(=O)O)cc1 (stereo not drawn)	.	-2%	?	-2%	11µM*	0%
C/C(=N/OCC(=O)Nc1ccccc1)c1cccs1	-17%	?	?	-2%	9.5µM*	?
CC(C)c1nc2ccc(NC(=O)C34CC5CC(CC(C5)C3)C4)cc2[nH]1	-5%	8%	22%	-3%	15µM*	5%
Cc1cc(C)c2oc(C(=O)Nc3ccc(S(=O)(=O)N4CCCCC4)cc3)cc(=O)c2c1	-5%	.	.	.	0%	.
COc1cc(C)c(S(=O)(=O)Nc2ccccc2F)cc1C	2.2µM*	-1%	-6%	0%	3%	-2%
COc1ccc(-c2nnc(SCC(=O)N3CCCCC3)o2)cc1	13%	?	?	.	?	?
CC(=O)Oc1ccccc1/C=C/c1nc2ccccc2c(=O)o1	.	?	1%	.	15µM*	?
Cc1cc(C)cc(NC(=O)CSc2ccc(-c3ccccn3)nn2)c1	.	0%	?	.	?	-1%
CCS(=O)(=O)C1=NSC2=NC(=O)/C(=C\c3ccc(OC(=O)c4ccco4)c(OC)c3)C(=N)N21	.	-5%	3%	.	21µM*	2%
Cc1ccccc1OCCCSc1nc2ccccc2[nH]1	.	0%	0%	.	24µM*	3%
SMILES	SMN2 splice enh	NPC1 promoter act	ELG1 genotox	KinaseGlo FLuc	FLuc modulator	Rab9 prom act
CN(C)c1ccc(N=Nc2ccccc2C(=O)OCC(=O)Nc2ccccc2C(F)(F)F)cc1	26%	-1%	7%	-5%	9.5µM*	24%
O=c1nc(-c2ccccc2)c2cc(Br)ccc2[nH]1	.	-2%	0%	.	0%	2%
COc1cc(OC)c(OC)cc1CN1CCc2nc(N3CCN(c4ncccn4)CC3)ncc2C1	.	.	.	.	-3%	.
COc1cccc(CC(=O)Nc2nc(-c3cccnc3)cs2)c1	-19%	-1%	-4%	1%	2%	-3%
Cc1ccc(C(=O)Cn2nnc3ccccc32)cc1	?	1.4µM*	?	-3%	5.4µM*	1.6µM*
O=S(=O)(c1ccc(Cl)cc1)N1CCC2(CC1)OCCN2S(=O)(=O)c1cccs1	.	4%	-1%	.	0%	7%
CC(C)/C=N/Nc1nc(-c2ccc(Br)cc2)cs1	5%	?	?	1%	7.6µM*	?
CC(C)c1ccc(NCCC(=O)c2cccs2)cc1	18%	?	?	-3%	12µM*	?
CCCCNc1nc2ccccc2nc1Cl	-10%	-9%	4%	1%	-1%	-9%
N/C(=N\OC(=O)c1ccc(Cl)cc1)c1nonc1N	17%	-1%	17%	?	1.7µM*	-10%
COc1cc(OC)c(OC)cc1/C=C1\Oc2cc(OS(C)(=O)=O)ccc2C1=O	.	2%	-1%	.	-5%	-5%
CC(C)C(NC(=O)c1ccc(F)cc1)C(=O)OCC(=O)N1CC(=O)Nc2ccccc21 (stereo not drawn)	11%	1%	-4%	3%	5%	-3%
CC1CCc2c(sc(NC(=O)c3ccco3)c2C(=O)O)C1 (stereo not drawn)	.	?	10%	.	7.6µM*	-49%
COc1ccc(C(=O)Nc2ccc(O)cc2C(=O)O)cc1	-6%	-4%	-2%	2%	11µM*	3%
Cc1ccc(-c2nc3ccccc3c(=O)o2)cc1	.	?	?	.	4.3µM*	3.2µM*
COc1cccc(C(=O)Nc2cccc(-c3cn4c(C)csc4n3)c2)c1OC	.	.	.	.	7.6µM*	.
Cc1cccc(/N=C/c2c(O)c3ccccc3oc2=O)n1	37%	-1%	7%	?	5.4µM*	2%
O=C(/C=C/c1ccc(-c2cccc([N+](=O)[O-])c2)o1)N1CCOCC1	.	?	?	.	?	4µM*
CN1CCN(c2ccc(NC(=O)c3ccc(-c4ccc(Cl)cc4)o3)cc2)CC1	.	2%	-11%	.	24µM*	0%
Cc1ccc(C)c(NC(=O)c2ccc(N(C)S(C)(=O)=O)cc2)c1	-5%	11%	4%	-4%	?	-1%
Cc1ccc(/C=C/c2nc3ccccc3c(=O)[nH]2)cc1	.	0.5µM*	?	.	0.15µM*	0.35µM*
